From PubChem BioAssay (NCATS) come the findings set out here.

Assay [1] concerns the target Single-stranded DNA cytosine deaminase (Homo sapiens) (UniProt Q9GZX7). Description: Validation qHTS assay for inhibitors of Activation Induced Cytidine Deaminase (AID): AID signal (AID 1347429). Put shortly: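 In this coupled qHTS, AID deaminates a FRET-labelled ssDNA substrate in the presence of UDG over 4 hr at room temperature. Compounds span up to 114 uM final.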
A general note: In qHTS, concentration-response curves come from the screen itself.

Assay [2] is described as follows: Primary qHTS for inhibitors of La Crosse Virus (LACV) - induced cell death in SH-SY5Y cells (AID 1508616).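 Note: top concentration of the series differs between compounds; higher means more rescue of cells from virus-induced death.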 Put shortly: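 Readout was luminescence from ATPLite 1step added after a 6-day LACV infection (0.01 MOI) of SH-SY5Y cells that had received pin-transferred compound 24 hr after seeding.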
For assay [3], the target named is Calcium and integrin-binding protein 1 (Homo sapiens) (UniProt Q99828). Description: Validation qHTS for Identification of Calcium Integrin Binding protein 1 (CIB1) Competitor (AID 1508618). Put shortly: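 Fluorescence polarization with 1 uM CIB1-GST and 100 nM FITC-alphaIIb peptide in HEPES pH 7.4, NaCl, 5 mM CaCl2, Tween20. Compounds at up to 114 uM final, preincubated with protein 15 min; read after 15 min more at RT.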
Chain of Calcium and integrin-binding protein 1 (Homo sapiens) (Q99828 whole entry, looked up): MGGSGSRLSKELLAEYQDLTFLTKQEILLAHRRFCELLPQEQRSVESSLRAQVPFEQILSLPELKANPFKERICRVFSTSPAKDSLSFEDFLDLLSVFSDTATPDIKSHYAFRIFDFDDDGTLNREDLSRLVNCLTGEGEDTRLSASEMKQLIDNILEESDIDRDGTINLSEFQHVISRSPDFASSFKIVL

The target is the same in assay [4]. Kind of assay: Primary qHTS for Identification of Calcium Integrin Binding Protein 1 (CIB1) Competitor (AID 1508620). Note: top concentration of the series differs between compounds. Put shortly: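 Fluorescence polarization competition: GST-tagged CIB1 (1 uM final) preincubated with compound 15 min at room temperature, then FITC-labelled alphaIIb peptide (100 nM final) added. After 15 min at room temperature, polarization read at Ex 480/Em 540.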

The nature of assay [5]: Confirmatory qHTS for small molecule stabilizers of the endoplasmic reticulum resident proteome: Secreted ER Calcium Modulated Protein (SERCaMP) assay (AID 1508628). Note: nearly all actives have a fitted effect of over 40% in size. Note: potency is the fitted concentration of half-maximal effect. Put shortly: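 We seeded SH-SY5Y-GLuc-SERCaMP cells, added compounds (three concentrations in the primary run, eleven up to 76.6 uM in confirmation), incubated 16 h, depleted ER calcium with thapsigargin, and read luciferase 4 h later.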

Assay [6] is described as follows: Counterscreen qHTS for small molecule stabilizers of the endoplasmic reticulum resident proteome: GLuc-NoTag assay (AID 1508627).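 Note: SH-SY5Y cells given compound then 100 nM thapsigargin to empty ER calcium; series mostly up to about 76 µM.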 Put shortly:
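SH-SY5Y cells stably expressing constitutively secreted GLuc without SERCaMP tag, exposed to compound for 19 hr, then to 100 nM thapsigargin for 4 hr at 37C. Medium luciferase was read by coelenterazine luminescence without lysis.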
(Counterscreens check selectivity or assay interference.)

Assay [7] can be described thus: Cell Viability qHTS for small molecule stabilizers of the endoplasmic reticulum resident proteome (AID 1508629).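 Note: human SH-SY5Y neuroblastoma cells carrying the GLuc-SERCaMP reporter; compound exposure about 46 h in total before the viability read.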 The conditions noted are these: cell viability counter-screen, 100 nM thapsigargin for final 4 h.
Assay [8] in a line: Primary qHTS for small molecule stabilizers of the endoplasmic reticulum resident proteome: Secreted ER Calcium Modulated Protein (SERCaMP) assay (AID 1508630). Put shortly:
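GLuc-SERCaMP-expressing SH-SY5Y cells, pretreated 16 h with compound, are challenged with thapsigargin to empty ER calcium stores; after 4 h, coelenterazine is added directly to the medium and luminescence is imaged.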

Assay [9] in a line: A High-Content qHTS Against Drug Library for the Identification of Small Molecules that Inhibit DYT1 Early Onset Primary Dystonia-Associated Cell Pathology (AID 1645839; calls by dose curve; note: series mostly up to about 46 µM). Put shortly:
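Flp-In T-REx 293 cells with tetracycline-inducible EGFP-delE hTOR1A (WT EGFP-hTOR1A as reference), 800 cells/well; compound added with tetracycline, 48 h at 37 C. Fixed, permeabilized cells imaged; %pathology (punctate TorsinA) primary, cell count counterscreen.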

Assay [10] has as its target Calcium and integrin-binding protein 1 (Homo sapiens) (UniProt Q99828). Kind of assay: Confirmatory qHTS for Identification of Calcium Integrin Binding Protein 1 (CIB1) Competitor (AID 1508617). Note: nearly all actives have a fitted effect of over 65% in size. Put shortly: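 FP competition: CIB1-GST (1 uM final) in 5 mM HEPES pH 7.4, 125 mM NaCl, 5 mM CaCl2, 0.01% Tween20 preincubated 15 min RT with compounds (up to 114 uM), then FITC-alphaIIb peptide (100 nM), 15 min RT; Ex 480/Em 540.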

Values without a mark were called inactive. Results filed as inconclusive are left out. A call without a number means that no potency is given here. Active and inactive are the calls of the source. Unless noted, calls come from the whole dose curve; as a rule, active = well fitted curve in the direction sought with a large enough effect; inconclusive = small, poorly fitted or top-dose-only effect, or another doubt; inactive = no such curve, though single readings can be large; an effect the other way counts as inactive or inconclusive.

Chain of Single-stranded DNA cytosine deaminase (Homo sapiens) (Q9GZX7 whole entry, looked up): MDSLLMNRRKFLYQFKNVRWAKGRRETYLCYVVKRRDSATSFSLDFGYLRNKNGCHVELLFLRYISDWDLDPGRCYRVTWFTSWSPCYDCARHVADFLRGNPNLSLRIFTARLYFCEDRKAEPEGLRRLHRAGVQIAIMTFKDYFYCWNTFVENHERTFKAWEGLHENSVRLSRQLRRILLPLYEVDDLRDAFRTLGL

With `CNCCCC1c2ccccc2C=Cc2ccccc21`, the Potency entry in [1] and in [5] was “inactive” each time. Moreover, the outcome in assay [2], in assay [3] and in assay [4] was inactive.

For `CCN(CC)CCOC(=O)C1(C2CCCCC2)CCCCC1`, the Potency result in [1], in [6], in assay [5] and in assay [8] was “inactive” each time. Also, the result in assay [2], in assay [3] and in assay [4] was inactive. The max response in assay [7] was -2.82%.

As for `CC(CN1c2ccccc2Sc2ccccc21)N(C)C` (stereo not given), the Potency result in assay [1] was “inactive”. For the same molecule, the result in [2], in [3] and in assay [4] was inactive.

On to `CC(=O)OCC(=O)[C@@]1(O)CC[C@H]2[C@@H]3CCC4=CC(=O)CC[C@]4(C)[C@H]3C(=O)C[C@@]21C`, for which the Potency result in [1], in assay [8] and in assay [9] was “inactive” throughout. The outcome in [2], in assay [3] and in assay [4] was inactive.

In the case of `Cc1cc(C(C#N)c2ccc(Cl)cc2)c(Cl)cc1NC(=O)c1cc(I)cc(I)c1O` (stereo not given), the Potency entry in [10] was “inactive”.

`CC(=O)NC(Cc1ccccc1)C(=O)O` (stereo not given): in assay [10], the Potency result is “inactive”.

Take `CC(=O)c1ccc2c(c1)N(CCCN(C)C)c1ccccc1S2`: the Potency in [5] was 25.1 µM (active). For the same molecule, the max response in [7] is -6.13%.

`Cc1c(O)cccc1C(=O)N[C@@H](CSc1ccccc1)[C@H](O)CN1C[C@H]2CCCC[C@H]2C[C@H]1C(=O)NC(C)(C)C`: the Potency in assay [5] was 11.2 µM (active). Also, in assay [7], the max response is 7.19%.

`COc1ccc2cc1Oc1ccc(cc1)C[C@H]1c3c(cc4c(c3Oc3cc5c(cc3OC)CCN(C)[C@@H]5C2)OCO4)CCN1C`: the call in [2] and in [4] was inactive. For the same molecule, the Potency entry in [8] was “inactive”.

Take `COC(=O)[C@H]1[C@H]2C[C@@H]3c4[nH]c5cc(OC)ccc5c4CCN3C[C@H]2C[C@@H](OC(=O)COc2ccc(OC)cc2)[C@@H]1OC`: the call in assay [2] and in [4] was inactive. In addition, the Potency result in assay [8] was “inactive”.

Regarding `Cn1cc[nH]c1=S`, the result in assay [2] and in assay [4] was inactive. Also, the Potency result in assay [8] and in assay [9] was “inactive” each time.

For the molecule `COc1cc(C)c(Cc2cnc(N)nc2N)cc1OC`, the call in assay [2] and in assay [4] was inactive. The Potency result in assay [6] and in assay [9] was “inactive” each time. Besides, in assay [7], the max response is 8.8%.

`CCn1cc(C(=O)O)c(=O)c2cnc(N3CCNCC3)nc21`: the molecule was classed as inactive in assay [2] and in assay [4]. Moreover, the Potency entry in assay [8] was “inactive”.

Consider `CCCCN1CCCC[C@H]1C(=O)Nc1c(C)cccc1C`, for which the outcome in assay [2] and in assay [4] was inactive. Further, the Potency result in assay [8] and in assay [9] was “inactive” in each case.

On to `NC(=O)NNc1ccccc1`, for which the call in assay [2] and in assay [4] was inactive. Moreover, in assay [8], the Potency entry is “inactive”.

Take `O=C1Nc2ccc(Cl)cc2[C@@](C#CC2CC2)(C(F)(F)F)O1`: the result in assay [2] and in [4] was inactive. Also, the Potency result in [8] was “inactive”.

Turning to `CC(=O)Nc1ccc(/C=N/NC(N)=S)cc1`, the call in assay [2] and in [4] was inactive. In addition, the Potency entry in [8] and in assay [9] was “inactive” each time.

Turning to `O=c1cc(CO)occ1O`, the molecule was called inactive in assay [2] and in [4]. Further, the Potency result in assay [6] and in assay [5] was “inactive” throughout. For the same molecule, in [7], the max response is 8.05%.

Turning to `CCCc1c(OCCCCc2nn[nH]n2)ccc(C(C)=O)c1O`, the outcome in assay [2] and in [4] was inactive. Besides, the Potency result in assay [8] was “inactive”.

`C[C@H](N)[C@H](O)c1cccc(O)c1`: the outcome in assay [2] and in assay [4] was inactive. The Potency result in assay [8] and in assay [9] was “inactive” each time.

Regarding `CC1(C)Oc2ccc(C#N)cc2[C@@H](N2CCCC2=O)[C@@H]1O`, the result in [2] and in assay [4] was inactive. Besides, the Potency entry in assay [8] was “inactive”.

In the case of `Cc1c(Cl)cccc1Nc1ccccc1C(=O)O`, the molecule was classed as inactive in assay [2] and in assay [4]. Moreover, in [8], the Potency result was “inactive”.

As to `CC[N+](CC)(CC)CCOc1ccc(/C=C/c2ccccc2)cc1`, the outcome in assay [2] and in assay [4] was inactive. In addition, the Potency entry in assay [8] is “inactive”.

In the case of `COc1ccc2c(c1)C(=O)N(CCc1ccc(S(=O)(=O)NC(=O)NC3CCCCC3)cc1)C(=O)C2(C)C`, the outcome in [2] and in [4] was inactive. Also, the Potency result in [8] is “inactive”.

On to `C[C@]12CC[C@@H]3c4ccc(O)cc4CC[C@H]3[C@@H]1CC[C@@H]2OC(=O)CCC1CCCC1`, for which the molecule was classed as inactive in [2] and in [4]. The Potency result in [8] is “inactive”.

Regarding `CC1=C(C/C=C(\C)CCC[C@H](C)CCC[C@H](C)CCCC(C)C)C(=O)c2ccccc2C1=O`, the call in assay [2] and in [4] was inactive.

On to `O=C(CCCN1CCN(c2ccccn2)CC1)c1ccc(F)cc1`, for which the molecule was called inactive in assay [2] and in assay [4]. For the same molecule, in assay [8], the Potency result is “inactive”.

For `CCCCN(CCCC)CCCOC(=O)c1ccc(N)cc1`, the result in [2] and in [4] was inactive.

Regarding `C=CCn1c(=O)n([C@@H]2O[C@H](CO)[C@@H](O)[C@H]2O)c2nc(N)[nH]c(=O)c21`, the outcome in [2] and in [4] was inactive. Also, the Potency entry in assay [6] and in assay [5] was “inactive” throughout.

Consider `Cc1cc(O)cc2c1O[C@](C)(CCC[C@H](C)CCC[C@H](C)CCCC(C)C)CC2`, for which the molecule was classed as inactive in assay [2] and in [4]. For the same molecule, the Potency result in assay [8] and in [9] was “inactive” each time.

`COc1cc2[nH]c(=O)[nH]c(=O)c2cc1OC`: the outcome in assay [2] and in assay [4] was inactive. The Potency entry in assay [8] is “inactive”.

In the case of `OCC(O)CN1CCN(c2ccccc2)CC1` (stereo not given), the molecule was called inactive in [2] and in [4]. Also, the Potency result in assay [8] is “inactive”.

As to `Cc1cccc(Nc2cc(Cl)nc(SCC(=O)O)n2)c1C`, the outcome in [2] and in assay [4] was inactive. Besides, the Potency entry in assay [8] and in assay [9] was “inactive” each time.

As for `NS(=O)(=O)c1cc2c(cc1C(F)(F)F)NC(Cc1ccccc1)NS2(=O)=O` (stereo not given), the molecule was called inactive in [2] and in [4]. Further, the Potency entry in assay [8] and in assay [9] was “inactive” each time.

Turning to `CC(C)(C)NCC(O)COc1ccc(NC(=O)NC2CCCCC2)cc1` (stereo not given), the result in assay [2] and in assay [4] was inactive. For the same molecule, the Potency entry in assay [8] was “inactive”.
